Compound activity deposited in PubChem BioAssay by several laboratories.
eLon inh = E. coli protease La inhibition; P0A9M0; purified E. coli Lon protease, fluorescence polarization; inhibition, % at 7.94 µM; 0.42% of 360,000 active; AID 602123; in the data active = inhibition above about 13%, passing the limit was not always enough;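 note: 0% = enzyme with probe and DMSO and 100% = no enzyme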
MEX-5 binding = C. elegans MEX-5 TCR-2 RNA binding activity. Q9XUB2. MEX-5/FITC-TCR2 RNA binding, fluorescence polarization; hits give low values. activity score (negative = inhibition of binding), % at 10 µM. 0.38% of 300,000 active. AID 1832;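 active = inhibition past about -25% in most replicates, and total fluorescence under double the plate's negative control median, limit read from the data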;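 note: 0% = DMSO and -100% = 5 µM competing unlabeled TCR2 RNA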
BCLXL inh = blocks human Bcl-xL binding to Bim BH3 peptide. GST-Bcl-xL / FITC-Bim BH3 peptide fluorescence polarization. 0.7% of 320,000 active. Q07817. inhibition, % at 10.9 µM. AID 2129;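 active = inhibition above the mean of all tested compounds plus 3 SD, cutoff set per campaign, cut at about 30% in these data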;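 note: 0% = DMSO wells and 100% = unlabeled Bim-BH3 peptide competitor; inhibitors lower millipolarization by displacing the labeled peptide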
MCL1 BIM primary = disrupts human MCL1 binding to BIM-BH3 peptide | Q07820 | GST-MCL1 / FITC-Bim-BH3 fluorescence polarization | inhibition, % at 10.9 µM | 0.68% of 320,000 active | AID 2057;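 active = inhibition above the mean inhibition of all tested compounds plus 3 SD, set per campaign, cut at about 40% in these data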;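 note: 0% = DMSO wells and 100% = unlabeled Bim-BH3 peptide control; higher means more loss of mP so more displacement of Bim peptide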
GLD-1 TGE inh = GLD-1-TGE RNA interaction inhibition (C. elegans); AID 2280; inhibition, % at 5.96 µM; purified GLD-1 + fluorescein TGE RNA, fluorescence polarization; 0.44% of 320,000 active;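 active = percent inhibition above a per-plate cutoff, the plate mean of test compounds plus 3 SD, cut at about 30% in these data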;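 note: 0% = DMSO wells with GLD-1 and probe and 100% = wells lacking GLD-1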
Target sequence (Q17339 whole entry, looked up): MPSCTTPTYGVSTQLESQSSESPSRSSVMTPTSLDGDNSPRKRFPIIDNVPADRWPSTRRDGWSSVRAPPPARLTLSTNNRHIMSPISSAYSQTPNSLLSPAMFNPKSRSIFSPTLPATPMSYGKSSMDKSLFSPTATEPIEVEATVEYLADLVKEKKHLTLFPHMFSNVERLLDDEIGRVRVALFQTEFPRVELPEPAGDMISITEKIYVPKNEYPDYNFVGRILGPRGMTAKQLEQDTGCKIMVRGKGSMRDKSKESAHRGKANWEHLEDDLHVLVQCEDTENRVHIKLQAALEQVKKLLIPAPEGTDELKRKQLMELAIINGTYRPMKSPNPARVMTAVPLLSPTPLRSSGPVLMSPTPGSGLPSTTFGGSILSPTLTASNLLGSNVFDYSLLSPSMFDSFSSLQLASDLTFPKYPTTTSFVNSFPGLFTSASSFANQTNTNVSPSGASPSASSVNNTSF
EBV gp42 block = EBV gp42 inhibition; Q1HVG2; Fluorescence polarization binding assay, mP read-out; inhibition, % (tested at 21.74 µM); 0.42% of 220,000 active; AID 1085; in the data active = inhibition above about 50%
eLon confirm = E. coli Lon inhibition confirmation. shares compounds with eLon inh. purified E. coli Lon, fluorescence polarization. inhibition, % at 7.94 µM. 31% of 1,400 active; in the data active = inhibition above about 16%;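 note: 0% = enzyme with probe and DMSO and 100% = no enzyme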
Starred values were filed as active, the others as inactive. This is a sample that favours compounds with a hit; in the whole collection about 1.5% have one here.

For COc1ccccc1N1CCN(c2ccc3c(c2)S(=O)(=O)c2cccc(C(=O)NCc4ccc(F)cc4)c2C3=O)CC1 the results were eLon inh -1.3.
`CN(C)C(=O)c1cccc(-c2cnc3c(NC=O)cc(-c4ccccc4N(C)C)cn23)c1` gave eLon inh active and eLon confirm 123.5*.
COc1cccc2c1C(=O)c1c(O)c3c(c(O)c1C2=O)C[C@@](O)(C(=O)CO)C[C@@H]3OC1CC(N)C(O)C(C)O1 (stereo not given in full) was read as eLon inh active and eLon confirm active.
For CC(C)CN(C(=O)Cn1c(Cl)nc2c1c(=O)n(C)c(=O)n2C)C1CCS(=O)(=O)C1 (stereo not given) the results were eLon inh 16.4*, MEX-5 binding -2.0, BCLXL inh 3.5, MCL1 BIM primary -1.4, GLD-1 TGE inh 3.7 and eLon confirm 0.1.
Screening CC(C)OP(=O)(CCP(=O)(OC(C)C)OC(C)C)OC(C)C returned eLon inh 16.9*, MEX-5 binding 1.5, BCLXL inh 2.5, MCL1 BIM primary 5.3, GLD-1 TGE inh 5.3, EBV gp42 block 3.8 and eLon confirm -80.7.
CN(C)c1ccc(/C=N/n2c(C3CCCCC3)n[nH]c2=S)cc1 was read as eLon inh 5.0, MEX-5 binding 1.4, BCLXL inh -6.9, MCL1 BIM primary -18.1 and GLD-1 TGE inh -3.3.
O=C(CCN1C(=O)/C(=C/c2ccco2)SC1=S)Nc1ccc(O)cc1C(=O)O was read as eLon inh -13.4 and MEX-5 binding -6.1.
For ON(CCc1ccccn1)Cc1ccccc1 the results were eLon inh 1.1.
O=C(CS(=O)(=O)c1cn(Cc2ccc(Cl)cc2)c2ccccc12)N1CCCCC1 was read as eLon inh 17.5*, MEX-5 binding -0.1, BCLXL inh 30.2*, MCL1 BIM primary 25.4, GLD-1 TGE inh 7.0, EBV gp42 block -10.1 and eLon confirm 5.2.
For CCS(=O)(=O)N1CCN(C(=O)COc2ccc(-c3ccccc3)cc2)CC1 the results were eLon inh -3.0, MEX-5 binding -2.8, BCLXL inh 7.3, MCL1 BIM primary 1.6, GLD-1 TGE inh 5.3 and EBV gp42 block -10.6.
CCCCOC(=O)/C=C/c1ccc(OC(=O)OC)c(OC(=O)OC)c1 was read as eLon inh 27.7*, MEX-5 binding -1.6, BCLXL inh 1.9, MCL1 BIM primary 4.1, GLD-1 TGE inh 0.7, EBV gp42 block -13.0 and eLon confirm -30.2.
Screening Cc1ccc2c(c1)C(=O)c1ccccc1CS2=O (stereo not given) returned eLon inh -10.8, MEX-5 binding 0.7, BCLXL inh 2.8, MCL1 BIM primary 4.0, GLD-1 TGE inh 3.1 and EBV gp42 block -13.5.
For NC(=O)Cn1cnc(-c2ccccc2)c1 the results were eLon inh 1.7, MEX-5 binding 0.2, BCLXL inh -2.7, MCL1 BIM primary -6.1, GLD-1 TGE inh -5.1 and EBV gp42 block -2.9.
O=C(Nc1cccc(Cl)c1)Nn1cnnc1 was read as eLon inh 104.0*, MEX-5 binding 0.2, BCLXL inh 3.0, MCL1 BIM primary -1.3, GLD-1 TGE inh 0.3, EBV gp42 block -16.6 and eLon confirm -0.9.
